Screening results (PubChem)
The list is not random: actives were taken first. Their share in the collection is about 1.8%.
LYPLA2 inh = counter-screen for PME1 inhibitors: inhibitors of human LYPLA2. recombinant LYPLA2, FP-Rh probe fluorescence polarization. inhibition, % at 5.9 µM. 320,000 tested, 0.38% active. AID 2177;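 active means inhibition above the screen-wide mean plus 3 SD, limit set per campaign, cut at about 26% in these data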;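 further: 0% = LYPLA2 with DMSO and 100% = wells lacking LYPLA2 enzyme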
Target sequence (O95372 whole entry, looked up): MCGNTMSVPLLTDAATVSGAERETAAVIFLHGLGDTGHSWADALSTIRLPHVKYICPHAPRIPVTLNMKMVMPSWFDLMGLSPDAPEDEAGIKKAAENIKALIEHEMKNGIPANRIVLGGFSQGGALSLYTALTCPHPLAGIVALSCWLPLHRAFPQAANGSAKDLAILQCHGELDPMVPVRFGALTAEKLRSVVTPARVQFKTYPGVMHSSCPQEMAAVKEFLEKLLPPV
LYPLA1 inh = LYPLA1 (human) inhibition in PME1 counter-screen | 320,000 tested, 0.16% active | recombinant LYPLA1, FP-Rh probe fluorescence polarization | inhibition, % at 5.9 µM | AID 2174;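 active means inhibition above the mean of all tested compounds plus 3 SD, set per campaign, cut at about 14% in these data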;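 further: inhibitors block serine hydrolase probe labeling of LYPLA1 so polarization falls; 0% = enzyme with DMSO and 100% = wells lacking LYPLA1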
PME-1 inh = PME-1 (human) inhibition | Q9Y570 | recombinant PME-1, FP-Rh probe fluorescence polarization | inhibition, % at 5.9 µM | 320,000 tested, 0.53% active;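 active means inhibition above the campaign mean of all compounds plus 3 SD, cut at about 26% in these data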;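 further: competitive labeling of PME-1 active site by serine hydrolase directed probe; 0% = PME-1 with DMSO and 100% = wells lacking PME-1 enzyme; inhibitors block probe labeling so polarization falls and inhibition rises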
GSTO1 inh = counter-screen for RBBP9 inhibitors: inhibitors of human GSTO1. P78417. recombinant GSTO1, activity-based probe fluorescence polarization. inhibition, % at 5.96 µM. 300,000 tested, 1.1% active. AID 1974;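 active means inhibition above the campaign mean inhibition plus 3 SD, cut at about 35% in these data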;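 further: 0% = GSTO1-1 with DMSO and 100% = wells lacking GSTO1-1 enzyme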
Target sequence (P78417 whole entry, looked up): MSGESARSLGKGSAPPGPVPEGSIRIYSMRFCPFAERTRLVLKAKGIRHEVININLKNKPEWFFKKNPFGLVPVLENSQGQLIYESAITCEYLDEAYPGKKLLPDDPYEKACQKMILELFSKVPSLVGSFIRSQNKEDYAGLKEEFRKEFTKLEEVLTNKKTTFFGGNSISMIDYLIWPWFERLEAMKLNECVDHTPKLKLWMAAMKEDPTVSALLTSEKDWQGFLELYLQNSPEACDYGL
PAD4 inh = PAD4 (human) enzyme inhibition. Q9UM07. recombinant PAD4, RCA probe fluorescence polarization. inhibition, % at 6.36 µM. 330,000 tested, 0.41% active;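 active means percent inhibition above a cutoff equal to the mean of all tested compounds plus 3 SD, cut at about 15% in these data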;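 further: 0% = PAD4 with RCA probe and DMSO and 100% = probe without PAD4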
Fam108B inh = blocks mouse Fam108B hydrolase in RBBP9 counter-screen; inhibition, % at 9.51 µM; 300,000 tested, 0.33% active; recombinant Fam108B, FP-Rh probe fluorescence polarization; AID 1947;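 active means inhibition above the screen mean inhibition plus 3 SD, computed separately per campaign, cut at about 18% in these data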;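 further: inhibitors lower polarization as less probe binds the enzyme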
* hit, by the source's call; · = no result given.

SMILES	LYPLA2 inh	LYPLA1 inh	PME-1 inh	GSTO1 inh	PAD4 inh	Fam108B inh
CC(C)CN(CC(C)C)C(=O)CN1C(=O)NC2(CCCc3ccccc32)C1=O (centres undefined)	-11.9	-5.0	1.7	9.3	-4.5	2.5
COc1ccc(N(C)C(=O)c2sc(Cl)nc2C)cc1	1.5	-2.6	-1.2	6.5	-3.0	2.8
O=C(COC(=O)c1cccnc1)c1ccc(Cl)cc1	6.2	0.0	-2.5	20.7	0.4	-0.1
CCOc1ccc(N2CC(C(=O)NCCc3c[nH]c4ccc(C)cc34)CC2=O)cc1 (centres undefined)	5.6	-3.4	-3.1	-6.0	-1.2	1.0
O=C(COC(=O)c1c(F)cccc1Cl)NC(=O)Nc1ccc2c(c1)OCCO2	-10.0	-2.7	4.5	·	-1.6	·
O=C(CCCCCNC(=O)c1ccccc1)N=Nc1c(O)[nH]c2c(Br)cc(Br)cc12	7.7	3.2	14.9	56.8*	-0.5	4.6
Brc1ccc(C=Nc2ccc(Nc3ccccc3)cc2)s1	3.8	0.6	-1.4	37.1*	24.3*	3.2
O=C(COC(=O)Cc1ccc(Cl)cc1)Nc1ccccc1-c1ccccc1	4.0	-2.8	2.2	36.4*	1.6	0.3
COc1ccc(CN(CCN(C)C)c2ccccn2)cc1	-2.7	1.0	2.7	-5.6	-5.0	0.4
O=C(NCc1cccc(OC(F)(F)F)c1)c1cccc2c1C(=O)c1ccc(-c3ccc(F)cc3OCc3ccccc3)cc1S2(=O)=O	·	·	·	·	4.4	·
O=c1[nH]cc(N(CCO)CCO)c(=O)[nH]1	-1.5	2.0	0.4	2.1	1.4	1.0
CC(=O)NCC(=O)OCN1C(=O)c2ccccc2C1=O	7.8	1.9	-0.3	36.0*	-0.9	1.0
COc1ccc(N(C(C)=O)c2nc3ccccc3[nH]2)cc1	3.2	-3.7	-2.6	-1.2	0.0	3.0
COCCN1CN(S(=O)(=O)c2cccc(Cl)c2)c2nc3ccccc3nc21	4.8	2.7	16.6	-3.8	-3.9	2.1
Cc1c(C(=O)N/N=C/c2ccc(O)c(Br)c2)sc(N)c1C#N	3.6	-1.3	28.8*	-23.2	-10.2	6.8
COc1ccc(/C=C(/NC(=O)c2ccco2)C(=O)N2CCc3ccccc32)cc1OC	3.2	1.1	4.7	4.7	1.5	-1.2
COC(=O)CSc1nc2cc(C)ccc2cc1C#N	1.1	-3.6	2.6	-1.5	-12.3	-4.7
Cc1cc([N+](=O)[O-])ccc1-c1ccc(C2Nc3ccccc3C(=O)N2O)o1 (centres undefined)	-6.9	-6.7	37.0*	-26.7	1.8	-1.0
c1ccc(-c2onc(-c3ccco3)c2-c2ccc3[nH]ccc3c2)cc1	-14.0	-7.7	-8.7	-0.6	-1.0	-9.7
CCCCn1c(N)c(N(CCOC)C(=O)c2cc3c(s2)CCC3)c(=O)[nH]c1=O	5.3	0.3	-3.5	17.5	1.1	0.8
CN(C)C(=O)CN1CCN(C(=O)CCl)CC1	-1.1	-3.4	-6.3	61.0*	-5.1	1.5
CCOC(=O)c1c(C)[nH]c(C2=NNC(=Nc3ccc(OCC)cc3)SC2)c1C	0.5	-8.6	27.7*	-2.3	-20.8	6.9
CCCCC1=CC2=C(c3ccco3)C(=O)C(C)(OC(=O)c3ccc(OC)cc3)C(=O)C2=CN1CCOC (centres undefined)	0.0	-1.4	11.0	11.1	0.8	2.0
Brc1ccc(N=NNc2ccccc2)cc1	0.8	-2.8	32.9*	-0.3	0.3	3.0
CC(C)CC(=O)O/N=C1\C(=O)N(Cc2ccc(Cl)cc2)c2ccc([N+](=O)[O-])cc21	43.5*	9.5	35.3*	40.3*	0.8	43.3*
SMILES	LYPLA2 inh	LYPLA1 inh	PME-1 inh	GSTO1 inh	PAD4 inh	Fam108B inh
O=C(CCO)c1ccc(O)cc1	5.2	-3.3	5.0	36.6*	9.5	-0.9
COc1ccc(-n2c(C)cc(/C=C3\C(=O)NN(c4ccccc4)C3=O)c2C)cc1	0.5	-2.6	20.2	-5.7	-3.3	4.5
Cc1ccc(C)c(NC(=O)COC(=O)c2cc3ccccc3oc2=O)c1	1.2	1.3	27.4*	·	-1.4	·
COc1ccc(Nc2cnn(-c3nc4ccccc4s3)c(=O)c2Cl)cc1	11.4	-2.8	29.1*	-5.3	-2.6	1.6
CCOc1ccc(N=Nc2c(=O)[nH]n3c(=O)c4c([nH]c23)CCCC4)cc1	1.8	-0.6	44.4*	14.1	4.3	4.5
O=C(NC1CCCC1)C(c1ccc(F)cc1)N(Cc1ccccc1Cl)C(=O)CCl (centres undefined)	2.0	2.3	2.2	72.1*	-0.6	-1.3
